According to PubChem BioAssay (Tox21):
Results filed as inconclusive are left out. A number with no mark means an inactive call. The call rests on the fitted dose curve; in most records, active means well fitted inhibition curve with a large enough effect in the signal ratio in the repeat runs (not every such curve was filed as active); inconclusive means weak or mixed curves; inactive means flat fitted curve, though single readings scatter; the % refers to the signal ratio.
On the % scale 0 is the no-effect control and ±100 the full control effect.

The compounds below were run against Progesterone receptor (Homo sapiens) (UniProt P06401) (assay: qHTS assay to identify small molecule antagonists of the progesterone receptor (PR) signaling pathway (AID 1346795)). Conditions: PR-UAS-bla HEK293T, beta-lactamase FRET ratio, 16 h; series mostly up to 92.4 µM; activity change, negative = inhibition: at the top concentration.
Progesterone receptor (Homo sapiens), sequence (P06401 whole entry, looked up): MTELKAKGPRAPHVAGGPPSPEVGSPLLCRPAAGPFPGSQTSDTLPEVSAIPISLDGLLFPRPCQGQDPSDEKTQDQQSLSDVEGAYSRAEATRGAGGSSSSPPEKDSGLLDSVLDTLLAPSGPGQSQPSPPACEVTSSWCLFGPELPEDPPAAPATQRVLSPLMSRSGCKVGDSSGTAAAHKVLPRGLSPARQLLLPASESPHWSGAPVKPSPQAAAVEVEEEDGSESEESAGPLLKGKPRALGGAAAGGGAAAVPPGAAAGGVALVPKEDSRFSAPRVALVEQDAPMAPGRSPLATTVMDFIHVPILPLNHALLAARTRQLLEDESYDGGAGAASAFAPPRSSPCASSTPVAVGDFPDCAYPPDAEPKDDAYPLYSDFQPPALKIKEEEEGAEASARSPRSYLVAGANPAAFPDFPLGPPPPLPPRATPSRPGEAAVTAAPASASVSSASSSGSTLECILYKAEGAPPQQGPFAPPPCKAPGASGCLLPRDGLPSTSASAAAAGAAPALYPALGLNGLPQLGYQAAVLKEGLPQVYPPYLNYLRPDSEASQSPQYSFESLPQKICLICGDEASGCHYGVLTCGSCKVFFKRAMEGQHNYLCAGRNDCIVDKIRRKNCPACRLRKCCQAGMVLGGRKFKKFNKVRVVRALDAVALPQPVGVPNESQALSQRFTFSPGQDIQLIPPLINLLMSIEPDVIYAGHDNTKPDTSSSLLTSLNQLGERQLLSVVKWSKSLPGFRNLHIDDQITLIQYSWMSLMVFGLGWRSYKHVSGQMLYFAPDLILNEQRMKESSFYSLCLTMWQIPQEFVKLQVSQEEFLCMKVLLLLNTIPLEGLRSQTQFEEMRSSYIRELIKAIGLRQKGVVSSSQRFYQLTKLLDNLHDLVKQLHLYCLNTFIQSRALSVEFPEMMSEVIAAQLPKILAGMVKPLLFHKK
Text: National Center for Advancing Translational Sciences [NCATS]
NIH Chemical Genomics Center [NCGC]
U.S. Environmental Protection Agency [EPA]
National Institutes of Environmental Health Sciences [NIEHS]
National Toxicology Program [NTP]
U.S. Food and Drug Administration [FDA]
Progesterone receptor (PR), a nuclear hormone receptor, plays an important role in development, metabolic homeostasis and reproduction. […] Endocrine disrupting chemicals (EDCs) and their interactions with steroid hormone receptors like PR causes disruption of normal endocrine function. To identify the compounds that inhibit PR signaling, a PR-UAS-bla GripTite cell line i.e. PR-UAS-bla HEK293T (Invitrogen, Carlsbad, CA, USA) containing a beta-lactamase reporter gene under the control of an Upstream Activator Sequence (UAS) was used to screen Tox21 10K compound library.
Tox21 Assay Protocol Summary:
PR-UAS-bla HEK293T cells were dispensed at 3,000 cells/4 uL of assay medium containing 2% charcoal stripped FBS per well into black wall/clear-bottom 1536-well plates using a Multidrop Combi (ThermoFisher Scientific, Waltham, MA) dispenser. After the assay plates were incubated at a 37C and 5% CO2 for 6 hr, 23 nL of compounds dissolved in DMSO, positive controls or DMSO only was transferred to the assay plate by a Pintool station (Kalypsys, San Diego, CA), followed by addition of 1 uL (1nM as final concentration) of Promegestone (R5020) in assay medium using a BioRAPTR FRD (Flying Reagent Dispenser, Aurora Discovery, San Diego, CA). The plates were incubated at 37C and 5% CO2 for 16 hr. Then 1 uL of LiveBLAzer B/G FRET substrate was added using a FRD. After the plates were incubated at room temperature for 2 hours, fluorescence intensity was measured by an Envision plate reader (PerkinElmer, Shelton, CT).
`CCCCN=C(N)N=C(N)N` was tested, and the “activity change, negative = inhibition” value was 5.73% [at 42.5 µM].
With `CCN1CCN(C(=O)N[C@@H](C(=O)N[C@@H]2C(=O)N3[C@@H]2SC(C)(C)[C@H]3C(=O)O)c2ccccc2)C(=O)C1=O` the “activity change, negative = inhibition” value was 0.386% [at 42.5 µM].
With `C=CCN(CC=C)CC=C` the “activity change, negative = inhibition” value was 12.2%.
With `CCNC(=O)C(C)OC(=O)Nc1ccccc1` (stereo not given) the “activity change, negative = inhibition” value was 10.7%.
In the case of `CC(C)=CCC/C(C)=C\C#N`, the “activity change, negative = inhibition” value is reported as 10.1%.
`CC[C@@]1(c2ccccc2)NC(=O)N(C)C1=O` was tested, and the “activity change, negative = inhibition” value was 7.96% [at 42.5 µM].
With `N#Cc1ccccc1C#N` the “activity change, negative = inhibition” value was 6.11%.
With `CCCCNCC` the “activity change, negative = inhibition” value was 0.565%.
With `CCCCCCCCS(=O)(=O)O` the “activity change, negative = inhibition” value was 13.9%.
In the case of `CCCCN1C(=O)c2ccccc2C1=O`, the “activity change, negative = inhibition” value is reported as -0.519%.
In the case of `CCO[Si](CC(C)C)(OCC)OCC`, the “activity change, negative = inhibition” value is reported as -12%.
For `CC1(C)CC(N)CC(C)(C)N1`, the “activity change, negative = inhibition” value was 15.8%.
With `CC(C)(O)c1ccc(C(C)(C)O)cc1` the “activity change, negative = inhibition” value was 7.97%.
`CCN(CC)CC` was tested, and the “activity change, negative = inhibition” value was -29%.
`COc1cnc(NS(=O)(=O)c2ccc(N)cc2)nc1` was tested, and the “activity change, negative = inhibition” value was 4.99% [at 42.5 µM].
`Cc1ccc2ccccc2n1` was tested, and the “activity change, negative = inhibition” value was 14.2%.
In the case of `Clc1cc(Cl)c(Cl)c(Cl)c1Cl`, the “activity change, negative = inhibition” value is reported as 6.55%.
`C=CCCCCCCCCCCCCCC` gave an activity change, negative = inhibition of 7.49% [at 18.9 µM].
For `CC/C=C\CCCCCCCCCCOC(C)=O`, the “activity change, negative = inhibition” value was 10.9%.
With `CC(C)C(C)C` the “activity change, negative = inhibition” value was 0.904%.
For `CNC(C)=O`, the “activity change, negative = inhibition” value was 14.7%.
In the case of `COCCCOc1cc(C[C@@H](C[C@H](N)[C@@H](O)C[C@H](C(=O)NCC(C)(C)C(N)=O)C(C)C)C(C)C)ccc1OC`, the “activity change, negative = inhibition” value is reported as 5.58% [at 42.5 µM].
For `C=C(C)C(=O)OCCCC`, the “activity change, negative = inhibition” value was 10.2%.
`C=COCCCCO` was tested, and the “activity change, negative = inhibition” value was -0.475%.
`CC(C)(C)OC(=O)c1ccccc1C(=O)O` was tested, and the “activity change, negative = inhibition” value was 3.18%.
With `COc1cc(OC)cc(OC)c1` the “activity change, negative = inhibition” value was 7.6% [at 42.5 µM].
For `CC1=C(O)C(=O)CO1`, the “activity change, negative = inhibition” value was 7.57%.
With `O=c1c(O)c(O)c1=O` the “activity change, negative = inhibition” value was 3.27%.
In the case of `CCCCOCCCC`, the “activity change, negative = inhibition” value is reported as 7.81%.
In the case of `C[C@@H]1NC(=O)[C@@H](N)CNC(=O)[C@H](C2CCNC(N)=N2)NC(=O)/C(=C/NC(N)=O)NC(=O)[C@H](CNC(=O)C[C@@H](N)CCCN)NC1=O` (stereo not given in full), the activity change, negative = inhibition is reported as 9.13% [at 0.348 µM].
For `O=Cc1ccccc1S(=O)(=O)O`, the “activity change, negative = inhibition” value was 10.1%.
In the case of `CCCc1ccc(O)c(OC)c1`, the “activity change, negative = inhibition” value is reported as -0.159%.
With `CCCCCCCCCCCCCC(=O)OCC` the “activity change, negative = inhibition” value was -5.05%.
In the case of `Cc1ccc2cccnc2c1`, the “activity change, negative = inhibition” value is reported as 10.6%.
In the case of `NCC1CCC(C(=O)Oc2ccc(CCC(=O)O)cc2)CC1` (stereo not given), the “activity change, negative = inhibition” value is reported as 4.97% [at 42.5 µM].
In the case of `O=C(O)P(=O)(O)O`, the “activity change, negative = inhibition” value is reported as 10.4% [at 42.5 µM].
`O=C1CCCc2c(O)cccc21` was tested, and the “activity change, negative = inhibition” value was -11.7% [at 42.5 µM].
`CNCCc1ccccn1` was tested, and the “activity change, negative = inhibition” value was 6.33% [at 42.5 µM].
In the case of `CCOc1ccccc1OCCN[C@H](C)Cc1ccc(OC)c(S(N)(=O)=O)c1`, the “activity change, negative = inhibition” value is reported as 3.61% [at 42.5 µM].
In the case of `COC(C)(C)CC(C)=O`, the “activity change, negative = inhibition” value is reported as 11.8%.
